Consider nine molecules from PubChem BioAssay (Tox21).

The structures appear in SMILES notation. Values without a mark were called inactive. Results filed as inconclusive are left out. Activity calls are given as the source filed them. Unless noted, calls come from the whole dose curve; as a rule, active = well fitted curve in the direction sought with a large enough effect in the repeat runs; inconclusive = weak or mixed curves; inactive = no such curve, though single readings can be large; an effect the other way counts as inactive or inconclusive.

The nature of assay [1]: qHTS assay to identify small molecule agonists of the androgen receptor (AR) signaling pathway in the presence of an antagonist - cell viability counter screen (AID 1259379).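 Note: MDA-kb2 human breast cancer cells carrying an MMTV luciferase reporter; series mostly up to about 92 µM; nearly all actives have a fitted effect of over 25% in size.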 Put shortly: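 A CellTiter-Fluor read-out measured viability of MDA-kb2 reporter cells (MMTV promoter with AR and GR response elements). Treatment: nilutamide 3.0uM final with compounds at 15 concentrations, 16 hr, 37C, 0% CO2.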
On the technique in general: qHTS replaces the single test concentration by a dilution series.

Assay [2] deals with Androgen receptor (Homo sapiens) (UniProt P10275). Briefly: qHTS assay to identify small molecule agonists of the androgen receptor (AR) signaling pathway in the presence of an antagonist (AID 1259381; calls by dose curve; note: nearly all actives have a fitted effect of over 15% in size). Put shortly: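 Using human MDA-kb2 cells with an MMTV promoter–luciferase construct (AR and GR response elements), agonist activity is scored under 3.0uM nilutamide (final) co-treatment; 16hr incubation, 37C, luminescence readout via ONE-Glo.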

For assay [3], the target named is Estrogen receptor (Homo sapiens) (UniProt P03372). Nature of the assay: qHTS assay to identify small molecule agonists of the estrogen receptor alpha (ER-alpha) signaling pathway in the presence of an antagonist (AID 1259383; calls by dose curve; note: top concentration of the series differs between compounds; nearly all actives have a fitted effect of over 15% in size). Put shortly: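 Using VM7Luc4E2 cells seeded 24hr before treatment, antagonist ICI-182,780 (10.0nM final) was added, followed by compounds at 15 concentrations. Plates incubated 22hr; ONE-Glo luminescence quantified reporter activity.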

Assay [4] is described as follows: qHTS assay to identify small molecule agonists or antagonists of the thyroid stimulating hormone receptor (TSHR) signaling pathway - wild type cell line counter screen (AID 1259384; calls by dose curve). Put shortly: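 Counter screen in untransfected Hek293: compounds (15-point titration, triplicate) plus phosphodiesterase inhibitor Ro20-1724 added after 18 h plating; 30 min RT. Intracellular cAMP via competitive d2/cryptate immunoassay, 1 h incubation.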

For assay [5], the target named is Thyrotropin receptor (Homo sapiens) (UniProt P16473). Briefly: qHTS assay to identify small molecule antagonists of the thyroid stimulating hormone receptor (TSHR) signaling pathway (AID 1259385; calls by dose curve; note: nearly all actives have a fitted effect of over 20% in size; note: potency is the fitted concentration of half-maximal effect). Put shortly:
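Antagonist mode: compound-treated TSHR-expressing HEK293 cells were stimulated with 1.5 ng/mL TSH (final) in presence of Ro20-1724 for 30 min at RT. HTRF cAMP detection after 1 h; each compound tested at 15 concentrations, triplicate.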

Assay [6] is described as follows: qHTS assay to identify small molecule agonists of the estrogen receptor alpha (ER-alpha) signaling pathway in the presence of an antagonist - cell viability counter screen (AID 1259386).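 Note: series mostly up to about 92 µM; cells exposed to compounds for 22 h at 37 °C before the viability read; nearly all actives have a fitted effect of over 30% in size.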 Put shortly:
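ICI-182,780 at 10.0nM final accompanies the compound titration (15 concentrations, 22hr, 37C) on VM7Luc4E2 cells. The CellTiter-Fluor fluorescence readout runs in the same wells as the luciferase assay.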

For assay [7], the target named is Progesterone receptor (Homo sapiens) (UniProt P06401). Nature of the assay: qHTS assay to identify small molecule agonists of the progesterone receptor (PR) signaling pathway (AID 1346784; calls by dose curve; note: nearly all actives have a fitted effect of over 30% in size). Put shortly:
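Cells (PR-UAS-bla HEK 293T, GripTite) were plated in assay medium containing 2% charcoal-stripped FBS and incubated 6 hr. Test compounds in DMSO were added for 16 hr at 37C. FRET substrate was then loaded for 2 hr at room temperature before fluorescence reading.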

Assay [8] is described as follows: qHTS assay to identify small molecule antagonists of the progesterone receptor (PR) signaling pathway - cell viability counter screen (AID 1346798). Note: nearly all actives have a fitted effect of over 50% in size. Note: potency is the fitted concentration of half-maximal effect. Put shortly: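 Counter screen for cytotoxicity: viability of PR-UAS-bla HEK293T cells was measured with CellTiter-Glo luminescence following 16 hr compound exposure in the presence of R5020.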
Assay [9] in a line: qHTS assay to identify small molecule antagonists of the TGF-beta/Smad signaling pathway - cell viability counter screen (AID 1346824). Note: nearly all actives have a fitted effect of over 50% in size. Put shortly:
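Cytotoxicity counter-screen run in the same wells as the beta-lactamase Smad reporter read: CellTiter-Glo luminescence after 30 min at room temperature. HEK 293T SBE-bla cells had 5 hr compound exposure at 37 C with TGF-beta1 (0.25 ng/mL stock).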

Assay [10] can be described thus: qHTS assay to identify small molecule agonists of the TGF-beta/Smad signaling pathway - cell viability counter screen (AID 1346829). Note: top concentration of the series differs between compounds; nearly all actives have a fitted effect of over 45% in size. Put shortly: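 SBE-bla HEK 293T cells plated overnight, compound exposure 5 hr at 37 C. Viability read in the same wells by CellTiter-Glo luminescence after 30 min at room temperature, following the beta-lactamase read.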
Assay [11] in a line: qHTS assay to identify small molecule agonists of the TGF-beta/Smad signaling pathway (AID 1346859; active = well fitted activation curve with a large enough effect in the signal ratio in the repeat runs, not every such curve was filed as active; the % refers to the signal ratio; note: series mostly up to about 77 µM). Put shortly: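 Reporter line: HEK 293T with stably integrated SBE-controlled beta-lactamase. Compound exposure lasts 5 hr at 37 C and 5% CO2; substrate loading follows for 2 hr at room temperature, with emission read at 460 and 530 nm.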
The target in assay [12] is Thyrotropin-releasing hormone receptor (Homo sapiens) (UniProt P34981). Briefly: qHTS assay to identify small molecule antagonists of the thyrotropin-releasing hormone receptor (TRHR) signaling pathway (AID 1346877; active = well fitted inhibition curve with a large enough effect in the repeat runs, not every such curve was filed as active; note: series mostly up to about 51 µM). Put shortly:
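Screening used HEK293 cells engineered with TRHR, with a brief 5 min room-temperature compound exposure preceding addition of TRH to 1 nM. The read-out was kinetic calcium-dye fluorescence, concentration-response from 15 doses in triplicate.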

Assay [13] shares this target. Briefly: qHTS assay to identify small molecule agonists of the thyrotropin-releasing hormone receptor (TRHR) signaling pathway (AID 1346891; calls by dose curve;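 note: HEK293 cells expressing TRHR with calcium dye readout; series mostly up to about 58 µM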). Put shortly: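 Cells: TRHR-Hek293, seeded and incubated 18 h. Dye loading: 2 h at 37 °C. Compound added from DMSO stock by pin tool. Read-out: kinetic calcium fluorescence over 3 min.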
Assay [14] in a line: qHTS assay to identify small molecule agonists of the estrogen receptor beta (ER-beta) signaling pathway - cell viability counter screen (AID 1259380). Note: nearly all actives have a fitted effect of over 30% in size. Note: potency is the fitted concentration of half-maximal effect. Put shortly:
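Cells used were ER-beta-UAS-bla HEK293T in medium with 2% charcoal-stripped FBS. They were treated for 16 hr at 37C. Viability came from CellTiter-Glo luminescence.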

Assay [15] in a line: qHTS assay to identify small molecule antagonists of the estrogen receptor beta (ER-beta) signaling pathway - cell viability counter screen (AID 1259382). Note: series mostly up to about 92 µM; nearly all actives have a fitted effect of over 55% in size. Put shortly: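 Agonist-stimulated (1nM E2) ER-beta-UAS-bla HEK293T cells are incubated with library compounds for 16 hr at 37C. Cell viability is then assessed in the reporter-assay wells by adding CellTiter-Glo and reading luminescence after 30 min.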

Assay [16] can be described thus: qHTS assay to identify small molecule agonists of the progesterone receptor (PR) signaling pathway - cell viability counter screen (AID 1346799; calls by dose curve; note: nearly all actives have a fitted effect of over 45% in size). Put shortly:
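Cells (PR-UAS-bla HEK293T) are plated at 3,000/well in 2% charcoal-stripped FBS medium, rested 6 hr, dosed and incubated 16 hr at 37C. CellTiter-Glo is then added and luminescence measured after 30 min at room temperature.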

The target in assay [17] is Progesterone receptor (Homo sapiens) (UniProt P06401). Nature of the assay: qHTS assay to identify small molecule antagonists of the progesterone receptor (PR) signaling pathway (AID 1346795; active = well fitted inhibition curve with a large enough effect in the signal ratio in the repeat runs, not every such curve was filed as active; the % refers to the signal ratio; note: potency is the fitted concentration of half-maximal effect). Put shortly:
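Antagonist mode: compounds tested against 1 nM (final) promegestone stimulation in HEK293T cells expressing PR-UAS-bla reporter, 16 hr at 37C, 5% CO2; beta-lactamase activity detected via B/G FRET substrate after 2 hr at room temperature.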

In assay [18] the target is Estrogen receptor beta (Homo sapiens) (UniProt Q92731). Nature of the assay: qHTS assay to identify small molecule antagonists of the estrogen receptor beta (ER-beta) signaling pathway (AID 1259378; active = well fitted inhibition curve with a large enough effect in the signal ratio in the repeat runs, not every such curve was filed as active; the % refers to the signal ratio). Put shortly: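 Antagonist mode: compounds added to beta-lactamase reporter HEK293T ER-beta-UAS cells stimulated with E2 (1nM final), 16 hr at 37C. LiveBLAzer B/G FRET substrate, 2 hours room temperature, fluorescence read-out.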

Assay [19] shares this target. Nature of the assay: qHTS assay to identify small molecule agonists of the estrogen receptor beta (ER-beta) signaling pathway (AID 1259377; active = well fitted activation curve with a large enough effect in the signal ratio in the repeat runs, not every such curve was filed as active; the % refers to the signal ratio). Put shortly: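 Agonist mode cell assay in GripTite HEK293T cells expressing an ER-beta fusion that drives beta-lactamase from an Upstream Activator Sequence; 16 hr compound exposure at 37C, then 2 h LiveBLAzer B/G FRET substrate at room temperature, fluorescence read-out.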

Estrogen receptor beta (Homo sapiens), sequence (Q92731 whole entry, looked up): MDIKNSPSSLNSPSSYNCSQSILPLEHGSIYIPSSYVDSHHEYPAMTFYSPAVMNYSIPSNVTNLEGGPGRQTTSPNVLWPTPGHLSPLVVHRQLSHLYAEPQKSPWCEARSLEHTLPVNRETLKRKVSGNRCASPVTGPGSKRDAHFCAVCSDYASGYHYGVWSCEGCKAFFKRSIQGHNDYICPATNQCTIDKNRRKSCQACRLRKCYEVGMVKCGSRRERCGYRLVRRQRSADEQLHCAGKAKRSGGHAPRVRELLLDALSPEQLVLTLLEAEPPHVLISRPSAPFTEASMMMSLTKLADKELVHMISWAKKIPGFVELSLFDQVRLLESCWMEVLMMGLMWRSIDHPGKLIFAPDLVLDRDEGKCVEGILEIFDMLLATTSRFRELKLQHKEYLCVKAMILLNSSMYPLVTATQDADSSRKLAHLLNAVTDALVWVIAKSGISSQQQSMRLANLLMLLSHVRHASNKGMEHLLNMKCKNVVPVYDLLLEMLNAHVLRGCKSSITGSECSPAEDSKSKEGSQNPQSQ
Progesterone receptor (Homo sapiens), sequence (P06401 whole entry, looked up): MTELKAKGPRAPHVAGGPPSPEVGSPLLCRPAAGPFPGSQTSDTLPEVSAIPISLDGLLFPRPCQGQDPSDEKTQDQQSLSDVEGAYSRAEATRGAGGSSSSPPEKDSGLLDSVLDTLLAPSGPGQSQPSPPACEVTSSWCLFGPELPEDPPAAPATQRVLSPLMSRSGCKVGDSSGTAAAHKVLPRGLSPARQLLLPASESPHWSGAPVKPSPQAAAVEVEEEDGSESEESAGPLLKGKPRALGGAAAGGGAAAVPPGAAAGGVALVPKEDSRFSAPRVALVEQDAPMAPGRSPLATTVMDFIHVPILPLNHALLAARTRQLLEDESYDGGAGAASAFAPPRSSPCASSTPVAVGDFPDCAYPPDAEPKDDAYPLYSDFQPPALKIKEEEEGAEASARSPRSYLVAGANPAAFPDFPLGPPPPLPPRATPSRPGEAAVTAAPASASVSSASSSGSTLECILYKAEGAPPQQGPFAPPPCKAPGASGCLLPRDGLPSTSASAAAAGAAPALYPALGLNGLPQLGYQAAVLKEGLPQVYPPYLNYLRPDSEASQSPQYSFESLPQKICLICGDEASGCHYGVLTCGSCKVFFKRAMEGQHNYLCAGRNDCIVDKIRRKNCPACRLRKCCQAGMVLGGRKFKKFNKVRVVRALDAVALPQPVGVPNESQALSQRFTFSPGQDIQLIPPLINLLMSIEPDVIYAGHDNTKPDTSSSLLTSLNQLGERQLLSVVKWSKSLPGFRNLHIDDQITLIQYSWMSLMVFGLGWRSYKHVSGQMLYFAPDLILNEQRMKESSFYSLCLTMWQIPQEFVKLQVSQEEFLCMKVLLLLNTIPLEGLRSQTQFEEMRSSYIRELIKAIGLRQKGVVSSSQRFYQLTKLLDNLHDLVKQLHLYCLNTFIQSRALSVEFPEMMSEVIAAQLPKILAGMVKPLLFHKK
Thyrotropin receptor (Homo sapiens), sequence (P16473 whole entry, looked up): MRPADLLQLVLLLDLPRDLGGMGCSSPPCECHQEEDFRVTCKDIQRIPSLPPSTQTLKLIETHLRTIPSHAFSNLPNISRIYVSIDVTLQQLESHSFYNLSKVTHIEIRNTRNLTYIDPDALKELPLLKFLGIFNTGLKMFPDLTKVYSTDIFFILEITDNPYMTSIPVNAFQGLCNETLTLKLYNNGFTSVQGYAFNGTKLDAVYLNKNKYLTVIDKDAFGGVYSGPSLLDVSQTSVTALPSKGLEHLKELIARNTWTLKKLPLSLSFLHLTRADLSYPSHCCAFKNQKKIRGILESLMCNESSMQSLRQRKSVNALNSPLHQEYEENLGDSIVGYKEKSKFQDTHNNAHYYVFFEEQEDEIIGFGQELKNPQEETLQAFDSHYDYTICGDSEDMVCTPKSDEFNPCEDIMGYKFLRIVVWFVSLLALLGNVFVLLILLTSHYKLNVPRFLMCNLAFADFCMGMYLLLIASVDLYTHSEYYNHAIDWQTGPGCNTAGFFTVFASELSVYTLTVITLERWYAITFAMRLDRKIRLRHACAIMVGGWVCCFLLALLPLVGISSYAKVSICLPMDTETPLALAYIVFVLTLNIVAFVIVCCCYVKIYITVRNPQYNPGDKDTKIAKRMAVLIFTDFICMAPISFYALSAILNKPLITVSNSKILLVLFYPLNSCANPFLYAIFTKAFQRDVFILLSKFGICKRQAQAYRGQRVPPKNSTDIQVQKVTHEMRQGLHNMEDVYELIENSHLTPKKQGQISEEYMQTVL
Estrogen receptor (Homo sapiens), sequence (P03372 whole entry, looked up): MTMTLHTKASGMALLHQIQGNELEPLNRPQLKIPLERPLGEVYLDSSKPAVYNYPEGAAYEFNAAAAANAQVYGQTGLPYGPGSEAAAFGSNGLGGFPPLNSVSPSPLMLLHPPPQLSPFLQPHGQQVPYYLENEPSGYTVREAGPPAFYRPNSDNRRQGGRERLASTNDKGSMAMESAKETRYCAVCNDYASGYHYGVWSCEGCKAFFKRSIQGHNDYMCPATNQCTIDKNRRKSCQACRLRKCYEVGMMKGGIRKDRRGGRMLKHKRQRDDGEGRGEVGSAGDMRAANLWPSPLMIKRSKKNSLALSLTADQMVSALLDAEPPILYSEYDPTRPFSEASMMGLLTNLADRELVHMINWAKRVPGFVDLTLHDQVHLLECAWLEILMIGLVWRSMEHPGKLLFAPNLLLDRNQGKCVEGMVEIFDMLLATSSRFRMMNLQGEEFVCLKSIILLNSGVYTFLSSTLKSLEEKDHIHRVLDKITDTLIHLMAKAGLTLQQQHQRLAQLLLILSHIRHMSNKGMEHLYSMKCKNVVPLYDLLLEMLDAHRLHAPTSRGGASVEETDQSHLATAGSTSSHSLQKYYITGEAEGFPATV
Thyrotropin-releasing hormone receptor (Homo sapiens), sequence (P34981 whole entry, looked up): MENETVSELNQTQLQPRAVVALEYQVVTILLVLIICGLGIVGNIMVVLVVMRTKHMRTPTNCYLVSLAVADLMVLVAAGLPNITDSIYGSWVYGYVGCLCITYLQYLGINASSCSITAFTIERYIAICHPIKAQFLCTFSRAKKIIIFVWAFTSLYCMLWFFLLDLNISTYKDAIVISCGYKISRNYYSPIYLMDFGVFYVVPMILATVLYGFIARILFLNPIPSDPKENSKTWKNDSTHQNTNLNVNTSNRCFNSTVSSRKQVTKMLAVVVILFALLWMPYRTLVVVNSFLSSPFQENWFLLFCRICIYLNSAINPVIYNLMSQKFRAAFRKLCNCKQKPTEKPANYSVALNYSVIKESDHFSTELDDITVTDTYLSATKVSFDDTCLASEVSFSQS
Androgen receptor (Homo sapiens), sequence (P10275 whole entry, looked up): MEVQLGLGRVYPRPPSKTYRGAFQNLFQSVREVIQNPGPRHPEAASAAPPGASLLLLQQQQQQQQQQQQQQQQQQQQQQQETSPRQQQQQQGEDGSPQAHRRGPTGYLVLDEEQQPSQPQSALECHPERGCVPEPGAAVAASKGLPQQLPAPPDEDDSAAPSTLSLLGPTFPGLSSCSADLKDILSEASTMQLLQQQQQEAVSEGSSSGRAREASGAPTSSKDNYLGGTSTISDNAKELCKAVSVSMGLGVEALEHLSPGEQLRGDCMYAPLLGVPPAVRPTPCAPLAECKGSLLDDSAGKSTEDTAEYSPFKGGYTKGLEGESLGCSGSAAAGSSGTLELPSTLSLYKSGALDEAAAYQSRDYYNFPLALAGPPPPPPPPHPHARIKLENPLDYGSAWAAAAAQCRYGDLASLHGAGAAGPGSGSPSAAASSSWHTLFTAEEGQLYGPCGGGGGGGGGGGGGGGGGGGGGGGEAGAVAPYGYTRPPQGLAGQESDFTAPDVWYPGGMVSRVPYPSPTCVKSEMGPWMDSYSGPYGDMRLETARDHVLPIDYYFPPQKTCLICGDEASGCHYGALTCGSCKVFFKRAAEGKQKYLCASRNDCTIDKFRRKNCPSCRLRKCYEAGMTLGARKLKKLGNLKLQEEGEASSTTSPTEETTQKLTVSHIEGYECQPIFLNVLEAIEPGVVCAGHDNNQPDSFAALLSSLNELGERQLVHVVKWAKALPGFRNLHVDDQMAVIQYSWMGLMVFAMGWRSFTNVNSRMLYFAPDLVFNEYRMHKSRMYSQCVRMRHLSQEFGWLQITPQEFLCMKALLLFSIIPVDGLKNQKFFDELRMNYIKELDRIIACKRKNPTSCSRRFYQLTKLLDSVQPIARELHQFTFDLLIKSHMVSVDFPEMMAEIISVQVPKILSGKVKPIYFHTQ

As to `Cc1nc(-c2ccccn2)ncc1C(=O)Nn1cc(C)c2cc(F)ccc21`, the Potency result in assay [1], in assay [2], in assay [3], in [5], in [6] and in [7] was “inactive” throughout. In addition, in assay [13], the Potency result is “inactive”. Further, the molecule was called inactive in [4], in assay [9], in assay [10], in [11] and in [12]. Besides, the Potency in [8] was 30.6 µM (active).
Turning to `CC(C)C1=CC2=CC[C@@H]3[C@](C)(CCC[C@@]3(C)C(=O)O)[C@H]2CC1`, the Potency entry in assay [1], in [6], in assay [7], in assay [8], in assay [16] and in [13] was “inactive” in each case. Further, the Potency in assay [14] is 30.6 µM (active). Also, the result in assay [15], in [9], in assay [10], in assay [11] and in [12] was inactive.
For `CCN(CC)CCOc1ccc(Cc2ccccc2)cc1`, the Potency result in [1], in [3], in assay [6], in assay [7], in assay [17] and in assay [16] was “inactive” throughout. Further, the molecule was classed as inactive in [15], in [4], in [9], in [10] and in assay [11]. Also, the Potency in [5] is 29.8 µM (active).
For `ClC(Cl)Cl`, the Potency result in assay [18], in assay [1], in [5], in assay [6] and in assay [7] was “inactive” each time. Moreover, the result in assay [15], in assay [4], in assay [9], in [10] and in assay [11] was inactive.
For the molecule `NC1=NCC2c3ccccc3Cc3ccccc3N12` (stereo not drawn), the Potency result in [1], in [6], in [7], in assay [17], in assay [8] and in assay [16] was “inactive” throughout. In addition, the Potency entry in assay [13] is “inactive”. Further, the outcome in [15], in assay [9], in assay [10], in assay [11] and in assay [12] was inactive.
In the case of `CCOc1ccc2nc(N)sc2c1`, the Potency result in [1], in [3], in [5], in [6], in assay [7] and in [8] was “inactive” each time. Besides, the Potency entry in assay [16] and in assay [13] was “inactive” throughout. Moreover, the call in [4], in assay [9], in assay [10], in [11] and in assay [12] was inactive. Also, in [17], the Potency is 60.6 µM (active).
Turning to `OCCN(CCO)c1ccccc1`, the Potency entry in assay [18], in assay [1], in assay [2], in [6], in [7] and in [17] was “inactive” throughout. The Potency entry in assay [16] and in [13] was “inactive” each time. Further, the molecule was called inactive in assay [15], in assay [9], in assay [10], in assay [11] and in assay [12].
Take `C/C(=N\O)[C@@H](C)NCC(C)(C)CN[C@H](C)/C(C)=N/O`: the Potency result in assay [1], in assay [14], in assay [5], in assay [6], in assay [16] and in assay [13] was “inactive” throughout. For the same molecule, the molecule was classed as inactive in [15], in assay [4], in assay [9], in assay [10], in [11] and in assay [12].
In the case of `CC(C)NC[C@@H](O)COc1cccc2ccccc12`, the result in assay [19], in [9], in [10], in [11] and in assay [12] was inactive. Besides, the Potency result in [1], in [6], in assay [7], in [17] and in assay [13] was “inactive” each time.
